# PubChem BioAssay (NCATS)
# Records with an inconclusive call do not appear. A call without a number means that no potency is given here. The source made the active and inactive calls. Unless noted, calls come from the whole dose curve; as a rule, active = well fitted inhibition curve with a large enough effect; inconclusive = small, poorly fitted or top-dose-only effect; inactive = flat fitted curve, though single readings scatter.
# Tests used:
# [1] = qHTS drug screen for cell cycle checkpoint inhibitors in PARPi-resistant BRCA-mutant ovarian cancer cell lines. (AID 1963452; calls by dose curve); settings: PEO1/OlaR viability, CellTiter-Glo luminescence, 96 h; for Z-AUC: stronger effect = lower value
# Procedure, shortened: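 PEO1, PEO4 and PEO1/OlaR ovarian cancer cells, 600 per well, exposed 96 h at 37C to a dilution series. Viability read by CellTiter-Glo luminescence, normalized to DMSO and empty wells; activity summarized as Z-AUC.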
# [2] = qHTS profiling for inhibitors of Plasmodium falciparum proliferation (AID 504749); for all read-outs here: nearly all actives have a fitted effect of over 60% in size; settings: P. falciparum in erythrocytes, SYBR Green DNA, 72 h; for activity, negative = inhibition: at 28.7 µM (top of the series)
# Procedure, shortened: (§1)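 Parasite proliferation within erythrocytes, 72 h exposure. Endpoint: SYBR Green I fluorescence after overnight lysis at room temperature. Controls: 0.29 uM artemisinin, DMSO.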
# 3D7 = assay: as above; settings: P. falciparum in erythrocytes, SYBR Green DNA, 72 h; series mostly up to 28.7 µM
# Procedure, shortened: as §1
# 7G8 = assay: as above; settings: P. falciparum in erythrocytes, SYBR Green DNA, 72 h; series mostly up to 28.7 µM
# Procedure, shortened: as §1
# AA1029 = assay: as above; settings: P. falciparum in erythrocytes, SYBR Green DNA, 72 h; series mostly up to 28.7 µM
# Procedure, shortened: as §1
# AS120 = assay: as above; settings: P. falciparum in erythrocytes, SYBR Green DNA, 72 h; series mostly up to 28.7 µM
# Procedure, shortened: as §1
# ATS189 = assay: as above; settings: P. falciparum in erythrocytes, SYBR Green DNA, 72 h; series mostly up to 28.7 µM
# Procedure, shortened: as §1
# ATS95 = assay: as above; settings: P. falciparum in erythrocytes, SYBR Green DNA, 72 h; series mostly up to 28.7 µM
# Procedure, shortened: as §1
# C2A = assay: as above; settings: P. falciparum in erythrocytes, SYBR Green DNA, 72 h; series mostly up to 28.7 µM
# Procedure, shortened: as §1
# CP185 = assay: as above; settings: P. falciparum in erythrocytes, SYBR Green DNA, 72 h; series mostly up to 28.7 µM
# Procedure, shortened: as §1
# CP191 = assay: as above; settings: P. falciparum in erythrocytes, SYBR Green DNA, 72 h; series mostly up to 28.7 µM
# Procedure, shortened: as §1
# CP192 = assay: as above; settings: P. falciparum in erythrocytes, SYBR Green DNA, 72 h; series mostly up to 28.7 µM
# Procedure, shortened: as §1
# CP194 = assay: as above; settings: P. falciparum in erythrocytes, SYBR Green DNA, 72 h; series mostly up to 28.7 µM
# Procedure, shortened: as §1
# CP201 = assay: as above; settings: P. falciparum in erythrocytes, SYBR Green DNA, 72 h; series mostly up to 28.7 µM
# Procedure, shortened: as §1
# CP203 = assay: as above; settings: P. falciparum in erythrocytes, SYBR Green DNA, 72 h; series mostly up to 28.7 µM
# Procedure, shortened: as §1
# CP211 = assay: as above; settings: P. falciparum in erythrocytes, SYBR Green DNA, 72 h; series mostly up to 28.7 µM
# Procedure, shortened: as §1
# CP215 = assay: as above; settings: P. falciparum in erythrocytes, SYBR Green DNA, 72 h; series mostly up to 28.7 µM
# Procedure, shortened: as §1
# CP217 = assay: as above; settings: P. falciparum in erythrocytes, SYBR Green DNA, 72 h; series mostly up to 28.7 µM
# Procedure, shortened: as §1
# CP237 = assay: as above; settings: P. falciparum in erythrocytes, SYBR Green DNA, 72 h; series mostly up to 28.7 µM
# Procedure, shortened: as §1
# CP238 = assay: as above; settings: P. falciparum in erythrocytes, SYBR Green DNA, 72 h; series mostly up to 28.7 µM
# Procedure, shortened: as §1
# [3] = measured here: PEO1 parental Z-AUC
# Potency is the fitted concentration of half-maximal effect.
smiles,measurement,setting,value
CNC(=O)c1ccc(Nc2ncc(C(F)(F)F)c(NCc3nccnc3N(C)S(C)(=O)=O)n2)cc1,Z-AUC,[1],-0.202 (inactive)
same,Z-AUC,[1]; [3],0.488
same,Z-AUC,[1]; measured here: PEO4 Z-AUC,-0.174
CCCC(=O)Nc1ncnc2c1ncn2C1OC2COP(=O)(O)OC2C1OC(=O)CCC (configuration not stated),"activity, negative = inhibition",[2]; parasite line A,6.84% (inactive)
same,"activity, negative = inhibition",[2]; parasite line B,-4.45% (inactive)
same,Potency,3D7,inactive
same,Potency,7G8,inactive
same,Potency,AA1029,inactive
same,Potency,AS120,inactive
same,Potency,ATS189,inactive
same,Potency,ATS95,inactive
same,Potency,C2A,inactive
same,Potency,CP185,inactive
same,Potency,CP191,inactive
same,Potency,CP192,inactive
same,Potency,CP194,inactive
same,Potency,CP201,inactive
same,Potency,CP203,inactive
same,Potency,CP211,inactive
same,Potency,CP215,inactive
same,Potency,CP217,inactive
same,Potency,CP237,inactive
same,Potency,CP238,inactive
CCCCN(CCCC)C(=O)CN1C[C@H](c2ccc3c(c2)OCO3)[C@@H](C(=O)O)[C@@H]1c1ccc(OC)cc1,Z-AUC,[1],0.882 (inactive)
same,Z-AUC,[1]; [3],0.661
same,Z-AUC,[1]; measured here: PEO4 Z-AUC,0.129
NC1CCC(N[C@@H]2C[C@H]2c2ccccc2)CC1 (some centres not stated),Z-AUC,[1],-1.43 (inactive)
same,Z-AUC,[1]; [3],-0.571
same,Z-AUC,[1]; measured here: PEO4 Z-AUC,-0.668
NS(=O)(=O)OC[C@@H]1C[C@@H](n2ccc3c(N[C@H]4CCc5ccccc54)ncnc32)C[C@@H]1O,Potency,[1],0.347 µM (active)
same,Z-AUC,[1]; [3],-1.6
same,Z-AUC,[1]; measured here: PEO4 Z-AUC,-1.88
CCCCCCCCCCCCCCCC(=O)OCC(COC(=O)CCCCCCCCCCCCCCC)OC(=O)CCCCCCCCCCCCCCC,"activity, negative = inhibition",[2]; parasite line A,-0.409% (inactive)
same,"activity, negative = inhibition",[2]; parasite line B,9.45% (inactive)
same,Potency,3D7,inactive
same,Potency,7G8,inactive
same,Potency,AA1029,inactive
same,Potency,AS120,inactive
same,Potency,ATS189,inactive
same,Potency,ATS95,inactive
same,Potency,C2A,inactive
same,Potency,CP185,inactive
same,Potency,CP191,inactive
same,Potency,CP192,inactive
same,Potency,CP194,inactive
same,Potency,CP201,inactive
same,Potency,CP203,inactive
same,Potency,CP211,inactive
same,Potency,CP215,inactive
same,Potency,CP217,inactive
same,Potency,CP237,inactive
same,Potency,CP238,inactive
CC(NNC(=O)c1ccccc1)c1ccccc1 (configuration not stated),"activity, negative = inhibition",[2]; parasite line A,2.16% (inactive)
same,"activity, negative = inhibition",[2]; parasite line B,14.7% (inactive)
same,Potency,3D7,inactive
same,Potency,7G8,inactive
same,Potency,AA1029,inactive
same,Potency,AS120,inactive
same,Potency,ATS189,inactive
same,Potency,ATS95,inactive
same,Potency,C2A,inactive
same,Potency,CP185,inactive
same,Potency,CP191,inactive
same,Potency,CP192,inactive
same,Potency,CP194,inactive
same,Potency,CP201,inactive
same,Potency,CP203,inactive
same,Potency,CP211,inactive
same,Potency,CP215,inactive
same,Potency,CP217,inactive
same,Potency,CP237,inactive
same,Potency,CP238,inactive
CCCCCCCC(=O)O,"activity, negative = inhibition",[2]; parasite line A,5.42% (inactive)
same,"activity, negative = inhibition",[2]; parasite line B,9% (inactive)
same,Potency,3D7,inactive
same,Potency,7G8,inactive
same,Potency,AA1029,inactive
same,Potency,AS120,inactive
same,Potency,ATS189,inactive
same,Potency,ATS95,inactive
same,Potency,C2A,inactive
same,Potency,CP185,inactive
same,Potency,CP191,inactive
same,Potency,CP192,inactive
same,Potency,CP194,inactive
same,Potency,CP201,inactive
same,Potency,CP203,inactive
same,Potency,CP211,inactive
same,Potency,CP215,inactive
same,Potency,CP217,inactive
same,Potency,CP237,inactive
same,Potency,CP238,inactive
CC(O)CO (configuration not stated),"activity, negative = inhibition",[2]; parasite line A,8.15% (inactive)
same,"activity, negative = inhibition",[2]; parasite line B,7.84% (inactive)
same,Potency,3D7,inactive
same,Potency,7G8,inactive
same,Potency,AA1029,inactive
same,Potency,AS120,inactive
same,Potency,ATS189,inactive
same,Potency,ATS95,inactive
same,Potency,C2A,inactive
same,Potency,CP185,inactive
same,Potency,CP191,inactive
same,Potency,CP192,inactive
same,Potency,CP194,inactive
same,Potency,CP201,inactive
same,Potency,CP203,inactive
same,Potency,CP211,inactive
same,Potency,CP215,inactive
same,Potency,CP217,inactive
same,Potency,CP237,inactive
same,Potency,CP238,inactive
CCNC(=O)[C@@H]1CCCN1C(=O)[C@H](CCCN=C(N)N)NC(=O)[C@H](CC(C)C)NC(=O)[C@@H](Cc1c[nH]c2ccccc12)NC(=O)[C@H](Cc1ccc(O)cc1)NC(=O)[C@H](CO)NC(=O)[C@H](Cc1c[nH]c2ccccc12)NC(=O)[C@H](Cc1cnc[nH]1)NC(=O)[C@@H]1CCC(=O)N1,Potency,[2]; parasite line A,4.47 µM (active)
same,Potency,[2]; parasite line B,5.62 µM (active)
same,Potency,3D7,7.08 µM (active)
same,Potency,7G8,1.12 µM (active)
same,Potency,AA1029,3.16 µM (active)
same,Potency,AS120,4.47 µM (active)
same,Potency,ATS189,8.91 µM (active)
same,Potency,ATS95,4.47 µM (active)
same,Potency,C2A,7.08 µM (active)
same,Potency,CP185,11.2 µM (active)
same,Potency,CP191,7.94 µM (active)
same,Potency,CP192,9.53 µM (active)
same,Potency,CP194,7.57 µM (active)
same,Potency,CP201,15.1 µM (active)
same,Potency,CP203,6.75 µM (active)
same,Potency,CP211,6.75 µM (active)
same,Potency,CP215,13.5 µM (active)
same,Potency,CP217,7.08 µM (active)
same,Potency,CP237,3.55 µM (active)
same,Potency,CP238,7.08 µM (active)
C[C@@H]1CCC2[C@@H](C)[C@@H](O)O[C@@H]3O[C@@]4(C)CC[C@@H]1[C@@]23OO4 (some centres not stated),Potency,[2]; parasite line A,0.0014 µM (active)
same,Potency,[2]; parasite line B,0.0018 µM (active)
same,Potency,3D7,0.0035 µM (active)
same,Potency,7G8,0.0008 µM (active)
same,Potency,AA1029,0.0022 µM (active)
same,Potency,AS120,0.0016 µM (active)
same,Potency,ATS189,0.0022 µM (active)
same,Potency,ATS95,0.0022 µM (active)
same,Potency,C2A,0.0022 µM (active)
same,Potency,CP185,0.0025 µM (active)
same,Potency,CP191,0.0032 µM (active)
same,Potency,CP192,0.0043 µM (active)
same,Potency,CP194,0.006 µM (active)
same,Potency,CP201,0.0107 µM (active)
same,Potency,CP203,0.0034 µM (active)
same,Potency,CP211,0.0054 µM (active)
same,Potency,CP215,0.0048 µM (active)
same,Potency,CP217,0.0028 µM (active)
same,Potency,CP237,0.0016 µM (active)
same,Potency,CP238,0.0022 µM (active)
Cc1cn([C@H]2C[C@H](O)[C@@H](CO)O2)c(=O)[nH]c1=O,"activity, negative = inhibition",[2]; parasite line A,4.1% (inactive)
same,"activity, negative = inhibition",[2]; parasite line B,-3.41% (inactive)
same,Potency,3D7,inactive
same,Potency,7G8,inactive
same,Potency,AA1029,inactive
same,Potency,AS120,inactive
same,Potency,ATS189,inactive
same,Potency,ATS95,inactive
same,Potency,C2A,inactive
same,Potency,CP185,inactive
same,Potency,CP191,inactive
same,Potency,CP192,inactive
same,Potency,CP194,inactive
same,Potency,CP201,inactive
same,Potency,CP203,inactive
same,Potency,CP211,inactive
same,Potency,CP215,inactive
same,Potency,CP217,inactive
same,Potency,CP237,inactive
same,Potency,CP238,inactive
